From PubChem BioAssay

The compounds below were run against Streptavidin (Streptomyces avidinii) (UniProt P22629) (assay: streptavidin binders on small-molecule microarray, primary screen, artefact control for SMM compound annotation, biophysical, 635/667 nm fluorescence (AID 1147;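 also: signal reflects streptavidin binding to arrayed compounds as a control protein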)). Settings: streptavidin binding, higher = more signal.
Chain of Streptavidin (Streptomyces avidinii) (P22629 whole entry, looked up): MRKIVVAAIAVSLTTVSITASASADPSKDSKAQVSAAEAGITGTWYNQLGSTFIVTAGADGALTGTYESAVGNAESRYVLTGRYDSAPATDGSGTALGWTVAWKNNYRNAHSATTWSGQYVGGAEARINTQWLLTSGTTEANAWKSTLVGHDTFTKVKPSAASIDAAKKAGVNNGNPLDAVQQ

Row | Structure (SMILES) | composite z-score
1 | COC(=O)C(CC#Cc1ccc2c(c1)[C@]1(C(=O)N2)[C@H](c2ccc(O)cc2)N2[C@H](c3ccccc3)[C@H](c3ccccc3)OC(=O)[C@H]2[C@@H]1C(=O)N1CCCCCCC1)C(=O)OC | 1.26
2 | CC(C)=CCCC(C)=CC(O)C1C=CC2C(=O)N(c3ccccc3)C(=O)C2N1Nc1ccccc1F (stereo not given) | 1.17
3 | CN(C)CCCCNC(=O)[C@H]1C[C@H]2C(=O)N[C@@H](CCCC[N+](C)(C)C)C(=O)N2[C@H]1c1ccc(O)cc1 | -0.202
4 | CN(C)CCCNC(=O)[C@@H]1c2ccccc2C(=O)N(C2CCCCC2)[C@H]1c1ccc(CO)cc1 | 0.139
5 | CC(C)CNC(=O)[C@@H]1c2ccccc2C(=O)N(C2CCCCC2)[C@H]1c1ccc(CO)cc1 | -0.285
6 | O=C1C2C=CC(C(O)c3ccco3)N(Nc3ccccc3)C2C(=O)N1c1ccccc1 (stereo not given) | -0.511
7 | COc1ccc([Si](C)(C)[C@@H]2[C@@H](CCn3cc([C@H](O)c4ccccc4)nn3)O[C@]3(C(=O)N(c4ccccc4)c4ccccc43)[C@H]2C)cc1 | -0.238
8 | CCCNC(=O)[C@@]1(Sc2ccc(C)cc2)CC(=O)N(C2CCCCC2)[C@@H]1c1ccc(CO)cc1I | 0.133
9 | COC(=O)C(CC#Cc1ccc2c(c1)[C@]1(C(=O)N2)[C@H](C(=O)Nc2nc3ccccc3s2)[C@H]2C(=O)O[C@H](c3ccccc3)[C@H](c3ccccc3)N2[C@@H]1c1ccc(OCCO)cc1)C(=O)OC | 1.25
10 | CC(=O)NCCCC[C@@H]1NC(=O)[C@@H]2C[C@H](C(=O)NCCCCCCN)[C@H](c3cccc(OCCO)c3)N2C1=O | 0.932
11 | COc1ccc([Si](C)(C)[C@H]2[C@H](CCO)O[C@@]3(C(=O)N(Cc4ccc(N5C(=O)c6ccccc6Oc6ccccc65)cc4)c4ccccc43)[C@@H]2C)cc1 | -0.446
12 | CCCCC=C[C@@H](NC(=O)c1ccccc1)c1ccccc1 | 1.89
13 | COCCOC(=O)N1C(=O)[C@@]2(c3cc(C#CC4=CCCCC4)ccc31)[C@H](C(=O)N1CCCCCCC1)[C@H]1C(=O)O[C@H](c3ccccc3)[C@H](c3ccccc3)N1[C@@H]2c1ccc(OCCO)cc1 | 1.29
14 | COCCOC(=O)N1C(=O)[C@@]2(c3cc(C#CCNC(N)=O)ccc31)[C@H](c1ccc(O)cc1)N1[C@H](c3ccccc3)[C@H](c3ccccc3)OC(=O)[C@H]1[C@@H]2C(=O)N1CCN(c2ncccn2)CC1 | 0.374
15 | COCCOC(=O)N1C(=O)[C@@]2(c3cc(C#CCCO)ccc31)[C@H](c1ccccc1OCCO)N1[C@H](c3ccccc3)[C@H](c3ccccc3)OC(=O)[C@H]1[C@@H]2C(=O)N1CCCCCCC1 | 1.31
16 | CC(=O)N1CC(C(O)C2C=CC3C(=O)NC(=O)C3N2Nc2ccc(Cl)cc2Cl)c2ccccc21 (stereo not given) | 0.543
17 | COc1cc2c(cc1OC)CN(C(=O)[C@@H]1[C@H]3C(=O)O[C@H](c4ccccc4)[C@H](c4ccccc4)N3[C@H](c3ccc(O)cc3)[C@@]13C(=O)Nc1ccc(C#CCCO)cc13)CC2 | 0.819
18 | NCCCCCNC(=O)[C@H]1C[C@H]2C(=O)N[C@@H](Cc3ccccc3)C(=O)N2[C@H]1c1ccc(O)cc1 | 1.13

Row | Structure (SMILES) | composite z-score
19 | CC(C)OC(=O)CC(=O)CC(O)c1ccc([N+](=O)[O-])cc1 (stereo not given) | -0.402
20 | CCCNC(=O)[C@@]1(C)c2ccccc2C(=O)N(Cc2ccccc2)[C@H]1c1ccc(CO)cc1 | -1
21 | COC(=O)[C@@]1(Cc2ccc(OC)cc2)[C@H]2c3cc(C(=O)N4CCCC4)n(Cc4cc(C)n(C)n4)c3C[C@H]2CN1C(=O)c1ccccc1 | 1.92
22 | C=CCC(OC(C)=O)[C@@H]1[C@@H](N(Cc2ccc(-c3cccc(C(F)(F)F)c3)o2)C(=O)c2ccc(C)cc2)c2cc(OCCCO)ccc2N1C(=O)Cc1ccc(OC)cc1 (stereo not given in full) | -0.109
23 | CC(=O)n1cc(C(O)C2C=CC3C(=O)N(c4ccccc4)C(=O)C3N2Nc2ccc(C(C)C)cc2)c2ccccc21 (stereo not given) | 1.88
24 | C=CCC(OC(C)=O)[C@@H]1[C@@H](N(Cc2ccc(-c3ccccc3)cc2)C(=O)c2ccc(C)cc2)c2cc(OCCCO)ccc2N1C(=O)Cc1ccc2ccccc2c1 (stereo not given in full) | 0.129
25 | COc1cc(C(O)C2C=CC3C(=O)N(Cc4ccccc4)C(=O)C3N2n2cnnc2)cc(OC)c1OC (stereo not given) | 0.267
26 | COc1ccc(C(=O)Nc2cccc(CN3C(=O)[C@@]4(O[C@@H](CC(=O)N(CCO)Cc5ccccc5)[C@H]([Si](C)(C)c5ccc(OC)cc5)[C@H]4C)c4ccccc43)c2)cc1 | -0.503
27 | C=CCC(OC(C)=O)[C@@H]1[C@@H](N(Cc2ccc(-c3cccc(C(F)(F)F)c3)o2)C(=O)Cc2ccc(OC)cc2)c2cc(OCCCO)ccc2N1C(=O)Cc1ccc2ccccc2c1 (stereo not given in full) | -0.679
28 | CO[C@H]1O[C@H](CO)[C@@H](OC(=O)c2ccc(Br)cc2)[C@@H]2OC(=O)[C@H](Cc3ccccc3)C/C=C/C[C@@H](Cc3ccccc3)C(=O)O[C@@H]12 | 0.088
29 | O=C(CS)NCCCCCCNC(=O)[C@@H]1C[C@@H]2C(=O)NCC(=O)N2[C@@H]1c1ccc(O)cc1 | -0.635
30 | COCCOC(=O)N1C(=O)[C@@]2(c3cc(C#CCNC(N)=O)ccc31)[C@H](c1ccc(OCCO)cc1)N1[C@H](c3ccccc3)[C@H](c3ccccc3)OC(=O)[C@H]1[C@@H]2C(=O)NC[C@H](O)c1ccccc1 | 0.904
31 | CC(C)C[C@@H]1NC(=O)CNC(=O)[C@@]23C(=O)N[C@@H](Cc4ccccc4)C2[C@H](C)[C@@]2(C)O[C@H]2C3/C=C/C/C=C\CNC1=O (stereo not given in full) | -0.0691
32 | COCCOC(=O)N1C(=O)[C@@]2(c3cc(C#CC4(O)CCCCCC4)ccc31)[C@H](c1ccc(OCCO)cc1)N1[C@H](c3ccccc3)[C@H](c3ccccc3)OC(=O)[C@H]1[C@@H]2C(=O)Nc1nc2ccccc2s1 | 0.945
33 | COCCOC(=O)N1C(=O)[C@@]2(c3cc(C#CCC(C(=O)OC)C(=O)OC)ccc31)[C@H](C(=O)NC[C@H](O)c1ccccc1)[C@H]1C(=O)O[C@H](c3ccccc3)[C@H](c3ccccc3)N1[C@@H]2c1ccc(O)cc1 | -0.003
34 | C=C(C(=O)CC[C@H](OC(=O)c1ccccc1-c1ccccc1C(=O)O)c1ccccc1OCCO)C(C)C | -0.344
35 | C=C(C)[C@@H]1CC=C(C(O)C2C=CC3C(=O)N(c4ccccc4)C(=O)C3N2Nc2ccc(C#N)cc2)CC1 (stereo not given in full) | 1.48
